Data reported in PubChem BioAssay AID720541 (National Center for Advancing Translational Sciences (NCATS), 2013).
About 420 (32%) of roughly 1,300 compounds were called active. Another 32% or so got no clear call; they are omitted. The call rests on the fitted dose curve; in most records, active means well fitted inhibition curve with a large enough effect; inconclusive means small, poorly fitted or top-dose-only effect; inactive means no such curve, though single readings can be large or run the other way. Some of the results follow.

The molecules below were run against C-terminal-binding protein 1 (Homo sapiens) (UniProt Q13363) (assay: qHTS for Inhibitors of the Phosphatase Activity of Eya2: Carboxyl-terminal binding protein (CtBP) Counterscreen for Cherry-picked Compounds). Settings: purified protein-protein binding, AlphaScreen, 3 h; series mostly up to 46.1 µM.
In short: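 Cherry-picked compounds (final 2.5 nM–46 uM) were incubated 2 h at RT with 25 nM CtBP-6xHIS and 25 nM GST-E1A. Alpha beads (20 ug/mL) were then added for 1 h, light-protected; DMSO and E1A peptide inhibitor wells set the normalization.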
Further: nearly all actives have a fitted effect of over 65% in size.
Potency means the concentration at half of the fitted maximal effect.

SMILES	Potency
Nc1ccc2nc3c(=O)[nH]c(=S)[nH]c3nc2c1	3.79 µM (active)
N#C/C(=C\c1ccc(OC(=O)c2ccccn2)cc1)C(N)=O	12 µM (active)
COc1ccc(N2CCN(C(=O)CCC(=O)N3CC(C)Oc4ccc(C)cc43)CC2)cc1 (stereo not given)	inactive
CC(=O)Oc1ccc(N2C(=O)c3cccc4c([N+](=O)[O-])ccc(c34)C2=O)cc1	inactive
O=C(NN=C1CCCC1)c1[nH]c2ccc(Br)cc2c1-c1ccccc1	inactive
COc1ccccc1C(CCNCc1ccc(N(C)C)cc1)c1ccc(OC(C)C)cc1 (stereo not given)	6.01 µM (active)
CN1C(=O)/C(=C2\SC(=S)N(NC(=O)c3cccnc3)C2=O)c2ccccc21	15.1 µM (active)
CC(=O)Oc1ccc(C(=O)Nc2cc(NC(=O)c3ccc(OC(C)=O)cc3)cc(C(=O)NC(C)(C)C)c2)cc1	15.1 µM (active)
CC1(C)CC(=O)c2c(oc3ccc(NS(=O)(=O)c4cccc5cccnc45)cc23)C1	inactive
COC1=C(Nc2ccc(OC)cc2)C(=O)c2ccccc2C1=O	6.75 µM (active)
CCC(=O)NC(c1cccs1)c1cc(Cl)c2cccnc2c1O (stereo not given)	1.69 µM (active)
COc1ccc(N(CC(=O)Nc2nc3ccc(C)cc3s2)S(=O)(=O)c2c(C)nn(C)c2C)cc1	inactive
Cc1ccccc1NC(=O)C1CCN(C(=O)N2CCOc3ccccc32)CC1	inactive
CC(C)C(=O)NC(c1ccc(Cl)cc1Cl)c1ccc2cccnc2c1O (stereo not given)	5.36 µM (active)
COc1ccc(C(CCNCc2ccc(N(C)C)cc2)C(C)C)cc1 (stereo not given)	12 µM (active)
Nc1n[nH]c2cc(=O)n(-c3ccc(Cl)cc3)nc12	inactive
CC(=O)N1CCN(/[N+]([O-])=N/Oc2ccc([N+](=O)[O-])cc2[N+](=O)[O-])CC1	inactive
COc1cc2c(cc1OC)-c1cc(Nc3ccc(F)cc3)nc(=O)n1CC2	2.39 µM (active)
CC(C)(C)C(=O)[C@H]1[C@H](c2ccccc2)[C@@]2(N=C(c3ccccc3)OC2=O)C2c3ccccc3C=NN21 (stereo not given in full)	inactive
CCOc1ccc2ccccc2c1C(=O)N[C@@H]1C(=O)N2[C@@H]1SC(C)(C)[C@@H]2C(=O)O	inactive

SMILES	Potency
COc1ccc2c(c1)sc1nc(=O)ccn12	inactive
Clc1cccc(-c2ccc(CNCc3ccccn3)o2)c1	16.9 µM (active)
COc1cc(NS(=O)(=O)c2ccc(N/C=C\C(=O)c3ccc(OC)c(OC)c3)cc2)nc(OC)n1	8.49 µM (active)
COc1cc2c(cc1OC)-c1cc(Nc3ccccc3)nc(=O)n1CC2	6.75 µM (active)
COc1ccc(C(=O)C2CCCN(C(=O)c3cccc(N(C)C)c3)C2)cc1OC (stereo not given)	inactive
COc1ccc(-c2csc(-c3ccc(C(=O)O)cc3)n2)cc1	inactive
NC(=O)[C@@H]1CC2(CC(c3cccc(NC(=O)COc4ccc(Cl)cc4)c3)=NO2)CN1C(=O)COc1ccc(Cl)cc1 (stereo not given in full)	inactive
COc1ccc2c(c1)C=C/C2=C\c1ccc(N(C)C)cc1	6.75 µM (active)
CCSc1nc2ccccc2n1C(=O)c1ccc(S(=O)(=O)N2CCCCC2)cc1	inactive
O=C1C(NS(=O)(=O)c2ccc(Br)cc2)=C(N2CCCCC2)C(=O)c2ccccc21	13.5 µM (active)
O=C(CN1C(=O)c2ccccc2C1=O)Nc1nc(-c2cccc([N+](=O)[O-])c2)cs1	inactive
CN(C)c1ccc(/C=C2\C(=O)/C(=C/c3ccc(N(C)C)cc3)c3ccccc32)cc1	5.36 µM (active)
Cc1oc2c(Cl)c(Cl)c(O)c(CN(C)C)c2c1C(=O)c1ccc(Cl)cc1	15.1 µM (active)
COc1ccc(N2CCN(C(c3cccs3)C(C)NC(=O)c3ccc4c(c3)OCO4)CC2)cc1 (stereo not given)	inactive
Cc1cnc2ccc(I)cc2c1/C=C/c1ccc(N(C)C)cc1	10.7 µM (active)
CCOC(=O)c1cc2c(N)c(C(=O)c3ccc(Br)cc3)sc2[nH]c1=O	1.9 µM (active)
O=C(NCCCO)c1ccc2nc(-c3ccco3)c(-c3ccco3)nc2c1	5.36 µM (active)
COc1cc(NC(=O)CSc2ccc(-c3ccccn3)nn2)cc(OC)c1	1.9 µM (active)
COc1cccc(/C=N/N2C(=O)CSC2=S)c1O	1.2 µM (active)
O=C(Nc1nncs1)c1cc(-c2ccco2)nc2ccccc12	13.5 µM (active)

SMILES	Potency
CCCCC(Sc1ccc2nnc(-c3ccccn3)n2n1)C(=O)O (stereo not given)	13.5 µM (active)
CCOc1ccc(Br)cc1S(=O)(=O)NC1CC(C)(C)NC(C)(C)C1	inactive
Cc1nn(C)c(Cl)c1CN1CCCC(CO)(Cc2cccc(Cl)c2)C1 (stereo not given)	inactive
CCCNC(=O)C1(C)CCN(Cc2cccc(OC(=O)c3ccccc3)c2)C1 (stereo not given)	inactive
Cc1cccc2cn[nH]c12	inactive
CCC(=O)N1c2ccc(S(=O)(=O)N3CCN(c4ccc([N+](=O)[O-])cc4)CC3)cc2CC1C (stereo not given)	inactive
COc1cc(N(C(C)=O)c2ccc(O)c(C(=O)O)c2)c2ncccc2c1	8.49 µM (active)
CCN(CC)c1ccc(/C=C2\C=Cc3ccccc32)cc1	7.57 µM (active)
Cc1ccc(-n2[nH]c(C)c(C=Nc3ccc(S(=O)(=O)Nc4nccs4)cc3)c2=O)cc1C	7.57 µM (active)
C[C@](N)(Cc1ccc(O)c(O)c1)C(=O)O	inactive
COc1ccc(/C=C/C(=O)Nc2cccc(S(=O)(=O)N3CCOCC3)c2)cc1OC	15.1 µM (active)
COc1ccccc1/C=C/C(=O)Oc1cccc2cccnc12	3.38 µM (active)
COc1ccc(S(=O)(=O)c2c(O)c3ccc(C(=O)Nc4cccc(F)c4)cc3[nH]c2=O)cc1	0.536 µM (active)
CC(Oc1ccc(F)cc1)C(=O)Nc1cc(S(=O)(=O)N2CCCCC2)ccc1N1CCN(C)CC1 (stereo not given)	inactive
COc1cc(/C=C2\SC(=S)N(CCC(=O)Nc3cccc(O)c3)C2=O)cc(OC)c1OC	inactive
CCc1ccc(-c2csc(NC(=O)C3CC(=O)N(c4ccc5c(c4)OCCO5)C3)n2)cc1 (stereo not given)	inactive
COc1cccc2c1C(=O)/C(=C/c1ccc(N(C)C)cc1)C2	4.78 µM (active)
CC1=NN(c2ccccc2)C(=O)/C1=C\C=C1/N(C)c2ccccc2C1(C)C	9.53 µM (active)
Cc1ccc2c(/C=C/c3ccc(N(C)C)cc3)c(C)cnc2c1	10.7 µM (active)
C=C(C)COc1ccc(-c2nc(N)nc(C)c2-c2ccc(OC)cc2)c(O)c1	6.01 µM (active)
